Test results as given in publication PMC4336329 (PLoS ONE, 2015).
About 2,200 (0.71%) of roughly 310,000 compounds showed an effect of 50% or more. Effects have a minus sign here. Many of the other results were omitted from the sample, so strong results are more common in it than they were.

Target: human ether-à-go-go-related gene (hERG) potassium channel (human, UniProt Q12809)
Assay: primary screen, population patch clamp on CHO cells stably expressing hERG; higher = less effect of the substance

Chain of human ether-à-go-go-related gene (hERG) potassium channel (Q12809 whole entry, looked up): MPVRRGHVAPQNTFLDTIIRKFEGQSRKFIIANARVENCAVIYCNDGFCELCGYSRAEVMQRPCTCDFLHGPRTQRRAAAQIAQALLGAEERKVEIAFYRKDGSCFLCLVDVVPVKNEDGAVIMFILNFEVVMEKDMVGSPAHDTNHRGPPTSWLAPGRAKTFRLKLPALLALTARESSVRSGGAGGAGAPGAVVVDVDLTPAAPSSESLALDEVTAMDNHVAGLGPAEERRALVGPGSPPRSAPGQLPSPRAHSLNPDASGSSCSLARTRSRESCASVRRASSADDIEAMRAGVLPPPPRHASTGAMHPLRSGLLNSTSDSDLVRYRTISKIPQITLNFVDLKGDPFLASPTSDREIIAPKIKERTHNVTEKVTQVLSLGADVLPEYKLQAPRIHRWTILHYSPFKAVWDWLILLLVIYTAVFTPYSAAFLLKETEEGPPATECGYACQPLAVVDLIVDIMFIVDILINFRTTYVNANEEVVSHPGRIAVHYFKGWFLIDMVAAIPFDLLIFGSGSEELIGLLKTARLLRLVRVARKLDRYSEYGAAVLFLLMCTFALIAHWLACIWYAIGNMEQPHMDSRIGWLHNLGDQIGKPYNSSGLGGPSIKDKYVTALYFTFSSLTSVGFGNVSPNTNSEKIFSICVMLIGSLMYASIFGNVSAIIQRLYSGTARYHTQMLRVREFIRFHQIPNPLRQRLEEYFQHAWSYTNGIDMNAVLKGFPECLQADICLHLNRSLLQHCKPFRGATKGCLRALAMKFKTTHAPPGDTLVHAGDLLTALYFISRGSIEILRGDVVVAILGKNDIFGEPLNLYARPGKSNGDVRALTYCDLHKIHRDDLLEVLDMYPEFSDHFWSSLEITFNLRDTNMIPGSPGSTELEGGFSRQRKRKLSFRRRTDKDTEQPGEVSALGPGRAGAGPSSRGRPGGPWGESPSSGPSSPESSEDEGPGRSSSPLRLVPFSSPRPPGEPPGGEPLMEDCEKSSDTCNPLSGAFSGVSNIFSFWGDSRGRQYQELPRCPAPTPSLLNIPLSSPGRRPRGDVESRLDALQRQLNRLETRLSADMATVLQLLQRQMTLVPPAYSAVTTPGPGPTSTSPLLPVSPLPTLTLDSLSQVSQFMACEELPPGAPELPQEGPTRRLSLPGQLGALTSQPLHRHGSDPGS

Row | Structure (SMILES) | hERG current change (%, negative = inhibition) at 1uM
1 | COc1ccc(C)cc1S(=O)(=O)N(CC(=O)N1CCOCC1)c1cc(C)cc(C)c1 | -52%
2 | COC(=O)[C@H]1C[C@H]1[C@@H](NC(=O)c1cccnc1)c1ccccc1 | 11.4%
3 | CN(C)c1ccc(CNS(=O)(=O)c2csc(C(N)=O)c2)cc1 | 13%
4 | O=C(Nc1ccc(F)cc1)C(c1ccccc1)N1CCN(CC(=O)N2CCOCC2)CC1 (stereo not drawn) | -14.5%
5 | CCOC(=O)CSc1nc2ccccc2c(=O)n1Cc1ccco1 | 0.785%
6 | CCOc1ccccc1NC(=O)C(=O)NCCC1=CCCCC1 | 9.84%
7 | C/C(=N\Nc1nc2ccccc2[nH]1)c1ccccn1 | -55.5%
8 | CC1CCCC(NC(=O)CCCn2c(=S)[nH]c3ccccc3c2=O)C1C (stereo not drawn) | 5.25%
9 | CCCCn1c(N)c(N(CCOC)C(=O)C2CCN(S(=O)(=O)c3ccc(C)cc3C)CC2)c(=O)[nH]c1=O | 14.6%
10 | CC(C)c1ccc(OCC(O)CN2CCN(c3ccccn3)CC2)cc1.Cl (stereo not drawn) | -27.7%
11 | O=C(CN1CCN(CCO)CC1)Nc1ccc(Cl)cc1C(=O)c1ccccc1 | -80.7%
12 | O=C(CSc1ccc2nnc(-c3ccccn3)n2n1)N1CCOCC1 | 6.32%
13 | COc1cccc(CN2CCCC(C(=O)c3ccc4c(c3)OCO4)C2)c1O (stereo not drawn) | -44.6%
14 | O=C(c1ccccc1)c1ccc(OCC(O)CN2CCN(S(=O)(=O)N3CCCCC3)CC2)cc1 (stereo not drawn) | -12.6%
15 | COc1ccc(CC(=O)N2CCC(n3nccc3NC(=O)C3CC3)CC2)cc1 | 13.3%
16 | COc1ccccc1Nc1nc(N)nc(CN2CCN(Cc3ccc4c(c3)OCO4)CC2)n1 | -79.8%
17 | Brc1cccc(CNc2nc3ccccc3n2CCN2CCCCC2)c1 | -0.507%
18 | Cc1cccc(OCCSCc2nc3ccccc3[nH]2)c1 | 12.1%
19 | CCn1cc(CN2CCC(n3nccc3NC(=O)c3ccccc3OC)CC2)cn1 | -53.5%
20 | Cc1ccc(Cn2c(CN3CC(C)OC(C)C3)nc3c2c(=O)[nH]c(=O)n3C)cc1 (stereo not drawn) | -3.88%
21 | C/C=C(/C)C(=O)O[C@@H]1c2c(ccc3ccc(=O)oc23)OC(C)(C)[C@@H]1OC(=O)/C(C)=C\C | 9.46%
22 | CCCCCCn1c(SCC(C)C)nc2c1c(=O)[nH]c(=O)n2C | 10.1%
23 | COC(=O)C1=CNC=C(C(=O)OC)C1c1cccc(OC)c1 | 9.02%
24 | Cc1nn(CC(=O)Nc2cccnc2)c(=O)c2ccccc12 | -9.14%
25 | COc1ccccc1CN1C2CCCC1CC(NC(=O)/C=C/c1ccccc1)C2 (stereo not drawn) | -43.8%
26 | Cc1cc(C[n+]2ccsc2N)c2ncccc2c1.[Br-] | -20.1%
27 | CN(CC1CCN(CCc2cccc(C(F)(F)F)c2)CC1)C(=O)c1ccc(F)cc1 | -60%
